The values below come from PubChem BioAssay (NCI).

Structures are written as SMILES. Compounds without any hit were thinned out: in the full panel of roughly 83,000, 20% have a hit.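 In brief: 96-well plates, 48 h treatment, single concentration, percent growth endpoint.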 Values without a mark were called inactive. Calls of active or inactive are those of the source.

The assay deals with CCRF-CEM leukemia. As to the kind of experiment: NCI-60 one-dose screen, 48 h (100 = growth as untreated, 0 = no growth, -100 = all killed). The settings on record: 10 µM unless noted. The method, then: Growth inhibition of the CCRF-CEM human tumor cell line is measured as a screen for anti-cancer activity. Cells are grown in 96 well plates and exposed to the test compound for 48 hours. Compounds are tested at a single concentration, which is 10^-5 M for most compounds. The reported endpoint is percent growth (GI% or GIPRCNT), where numbers from 0 - 100% represent growth inhibition, and numbers from -100% - 0 represent cell death. For example, a value of 40 represents 60% growth inhibition. A value of 0 means no net growth occurred over the course of the experiment. A value of -40 indicates 40% of cells at the beginning of the experiment died by the end of the experiment. A value of -100 means all cells are dead at the end of the experiment.
NCI-60 Human Tumor Cell Lines Screen was performed using the standard one-dose NCI protocol, which is described in more detail at https://dtp.cancer.gov/discovery_development/nci-60/default.htm.
Compounds with GIPRCNT values below 10 were considered active. Activity score was based on GIPRCNT using the following formula: […]
Score is 0 for GIPRCNT values of 100 or above, 50 for GIPRCNT values of 0, and 100 for GIPRCNT values of -100.
`ClCCN(CCCl)c1ccc(/C=C\c2ccnc3ccccc23)cc1`: the growth is 71%.

Take `C[C@]12CCc3sc(-c4ccc(Cl)cc4)nc3C1=CC[C@@H]1[C@@H]2CC[C@]2(C)C(=O)CC[C@@H]12`: the growth is 14.5%. As for `CCCCn1cc(C(=O)/C(C#N)=C/c2cc3ccccc3nc2Cl)c2cc(OC)ccc21`, the figure is 33.4%; as for `O=C(N/N=C/c1ccc(N(CCCl)CCCl)cc1)c1cc(=O)[nH]c(=O)[nH]1`, 66.5%; as for `O=c1[nH]c2cc(Cl)ccc2n1C1CCN(CCCC(c2ccc(F)cc2)c2ccc(F)cc2)CC1`, -39.3% (active). To `ClCCN(CCCl)c1nc(Cl)c(C2CC(c3ccccc3)=NN2c2ccccc2)s1` (stereo not given) belongs 88.9%. With `N#CC1c2ccccc2C=CN1C(=O)c1ccc(N(CCCl)CCCl)cc1` (stereo not given), the growth is 87%.

`CC[C@H](C)[C@H](NC(=O)Nc1ccccc1)C(=O)N(C)[C@H](C[C@@H](OC(C)=O)c1nc(C(=O)N[C@@H](Cc2ccccc2)C[C@H](C)C(=O)OC)cs1)C(C)C`: the growth is 9.52% (active). To `Cc1cc(NC(=O)/C=C/c2ccc([N+](=O)[O-])cc2)ccc1S(=O)(=O)F` belongs 98.2%. To `NC(Cc1ccc(O)cc1)C(=O)N/N=C/c1ccc(N(CCCl)CCCl)cc1` (stereo not given) belongs 27.9%.

For `Fc1ccc(C2=NN(c3ccccc3)C(c3sc(N(CCCl)CCCl)nc3Cl)C2)cc1` (stereo not given), the growth is 83.1%. As for `CC(=O)Nc1ccc(C=C2C(=O)NC(=O)NC2=O)cc1`, the growth was 86.1%. To `O=C(O)CNC(=O)c1ccccc1` belongs 101%; to `CO[C@@H]([CH2][Hg][S]C#N)[C@@H]([CH2][Hg][S]C#N)OC`, 42.5%. To `C=C=[CH][Sn]([c]1ccccc1)([c]1ccccc1)[c]1ccccc1` belongs -0.102% (active); to `C=CCN1C(=O)C(CC)(CCC(C)C)C(=O)NC1=S` (stereo not given), 86.3%. As for `CNC(=O)Oc1ccccc1`, the growth is 111%. As for `C[CH2][Sn]([CH2]C)([CH2]C)[NH]S(=O)(=O)c1ccc(C)cc1`, the figure is 108%; as for `Cc1ccc(C[As+](c2ccccc2)(c2ccccc2)c2ccccc2)cc1`, 16.3%. To `CC[C@@H](C)/C=C(C)/C=C/C(=O)c1c(O)c(-c2ccc(O)cc2)cn(O)c1=O` belongs 9.47% (active). In the case of `C/C1=C/C(=O)O[C@@H]2C[C@@H](CC[C@H](C)/C=C\C=C\CC1)O[C@@](OCCc1ccccc1)([C@@H]1CSC(=O)N1)C2`, the growth is 21.2%. As for `O=C(CCc1ccco1)NC1CCN(CC2(c3ccc(Cl)cc3)CCC2)CC1`, the figure is 6.1% (active); as for `O=C1C=CC(=O)C2C1C1(Cl)C(Cl)=C(Cl)C2(Cl)C1(Cl)Cl` (stereo not given), 60.4%; as for `CC(C)(C)NCC(O)c1ccccc1Cl` (stereo not given), 10.5%. As for `Cn1cnnc1[S-].[Au+].c1ccc([PH+](c2ccccc2)c2ccccc2)cc1`, the figure is 1.22% (active). With `CC12CCC(=O)C=C1CCC1C2CCC2(C)C(C(=O)COC(=O)Cc3ccc(N(CCCl)CCCl)cc3)CCC12` (stereo not given), the growth was 26.7%. As for `CC1(C)N=C(N)N=C(N)N1c1cccc(C(=O)Nc2cccc(S(=O)(=O)F)c2)c1`, the figure is 97.5%; as for `c1cnc2c(c1)ccc1ncccc12`, 95.6%.

`CC(=O)OC1CCC2(C)C(=CCC3C4CC(CN5CC5)C(=O)C4(C)CCC32)C1` (stereo not given): the growth was 18.3%. To `COc1cccc2c1C(=O)c1c(O)c3c(c(O)c1C2=O)CC(O)(/C(C)=N/NC(=O)CCC(=O)N/N=C(\C)C1(O)Cc2c(O)c4c(c(O)c2C(OC2CC(N)C(O)C(C)O2)C1)C(=O)c1c(OC)cccc1C4=O)CC3OC1CC(N)C(O)C(C)O1` (stereo not given) belongs -25.2% [5 µM] (active). To `OC1(c2ccc(Cl)cc2Cl)c2ccccc2C2=NCCN21` (stereo not given) belongs 90.5%.

On to `S=P(NC1CCCCC1)(N1CC1)N1CC1`, for which the growth is 102%. In the case of `O1[As]2O[As]3O[As]1O[As](O2)O3`, the growth is 13.1%.

Consider `COc1ccc(C(c2ccc(OC)cc2)C(Cl)(Cl)Cl)cc1`, for which the growth was 55.6%.

On to `c1ccc(CCN2CCCCC2Cc2ccccc2)cc1` (stereo not given), for which the growth is 105%.

For `Cc1ccc(C(=O)C2CN(C)CCC2(O)c2ccc(C)cc2)cc1` (stereo not given), the growth was 106%. As for `CC1=C(SCCC(=O)OCC(=O)NCCC[Te]c2ccccc2)C(=O)c2ccccc2C1=O`, the figure is 2.25% (active); as for `Oc1ccc(O)c2c1C1(Cl)C(Cl)=C(Cl)C2(Cl)C1(Cl)Cl`, 56.9%; as for `CCOC(=O)c1cnc(SCc2ccc(Cl)c(Cl)c2)nc1N1CC1`, 38%. For the molecule `CC1(C)CC2(CC(C)(C)c3cc(O)c(O)cc32)c2cc(O)c(O)cc21`, the growth is 84.5%.
